Compound activity from PubChem BioAssay.
Shiga inhibitor = Shiga toxin inhibition; inhibition, % at 38.7 µM; AID 2315; 290,000 compounds, 9.2% hits; Vero cells, Shiga toxin protein synthesis inhibition reporter; in the data active means inhibition mostly above about 28%, no sharp cut-off; inactive means mostly below about 43%
Pf growth 48h = P. falciparum growth inhibition at 48 hours (one generation); P. falciparum luciferase growth in erythrocytes, 48 h; Potency, µM (top dose mostly 28.7 µM), usual class: inhibitors; 310,000 compounds, 5.9% hits; AID 504832
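Read-out is firefly luciferase luminescence from an integrated reporter in P. falciparum, so falling signal marks reduced parasite growth. Infected erythrocytes were at 2% hematocrit and 0.1% parasitemia (final) in Albumax-supplemented RPMI 1640.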
CHX counter = affects cycloheximide protein synthesis inhibition readout, counter-screen; cell reporter, cycloheximide protein synthesis inhibition counterscreen; max response, %; 300,000 compounds, 12% hits; in the data active means max response mostly above about 13%, no sharp cut-off; inactive means mostly below about 14%; further: read at 38.3 µM for the half of the compounds with a filed dose
HCMV antiviral = blocks human cytomegalovirus replication; HFF cells, HCMV-luciferase reporter, 72 h; hits give low values; activity change, negative = inhibition, % at 57.5 µM; 410,000 compounds, 4.5% hits; AID 1259415; in the data active means activity change below about -60%; inconclusive means no clear call, values can overlap the other calls; inactive means above about -39%
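Steps: HFFs plated, 16 h 37C; compounds added; HCMV-luciferase added to MOI 1 PFU/cell; 72 h 37C; OneGlo reagent, 5 min room temperature; luminescence read, normalized to controls.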
HCV inhibitor = inhibitors of hepatitis C virus infection | Huh7.5.1 HCVcc-Cre infection, luciferase reporter, 44 h | Potency, µM (doses to about 41.8 µM), usual class: inhibitors | 340,000 compounds, 3.4% hits
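Reporter virus HCVcc-Cre (~0.5 moi) infects cells exposed to compound; seeding density 1,000 cells/well with 4 h settling beforehand. Luminescence, 15 sec read, taken 44 h post-infection following a 15 min RT substrate incubation.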
Pf growth 96h = P. falciparum growth inhibition at 96 hour, primary screen for plastid delayed-death inhibitors | Potency, µM (top dose mostly 28.7 µM), hits mostly inhibitors | 320,000 compounds, 6.9% hits | P. falciparum luciferase reporter growth, 96 h | AID 504834
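Two parasite generations (96 h, 37 C, 5% CO2) of compound exposure in infected erythrocytes (0.05% parasitemia, 2% hematocrit). Luciferase-reporter P. falciparum; decreased luminescence indicates inhibited growth, aimed at apicoplast-acting delayed death.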
A number is an active result; - = inactive; ? = inconclusive; . = not tested or not shown; + = active, no number; [ ] = dose if it differs, or a comment. Most compounds without a hit are left out; they make up all but 21% or so of the library. Unless noted, the call rests on the fitted dose curve; in most records, active means well fitted inhibition curve with a large enough effect; inconclusive means small, poorly fitted or top-dose-only effect, or another doubt; inactive means no such curve, though single readings can be large or run the other way.

SMILES	Shiga inhibitor	Pf growth 48h	CHX counter	HCMV antiviral	HCV inhibitor	Pf growth 96h
C=CCn1cccc(C(=O)Nc2cc(OC)cc(OC)c2)c1=O	-	-	26	-	-	-
Cc1oc(-c2ccc(-c3ccccc3)cc2)nc1CN(C)C1CCOC1 (stereo not given)	75	-	60	-	?	?
Cn1nnnc1SCCNCc1ccccc1OCc1ccc(Cl)cc1	-	?	-	-	?	11.7µM
O=C(NC1CCCCCC1)c1cc2c(=O)n3ccccc3nc2s1	75	-	29	-	-	?
CCOC(=O)c1ccc(-n2ncc(C(=O)OCC)c2N)cc1	-	-	21.3	-	?	?
COc1cc(/C=C2/CCCC(C(=O)C(F)(F)F)=C2O)ccc1O	-	-	-	-	-	-
COC(=O)[C@]12CCCCC=C1N(Cc1ccccc1)C(=O)[C@H](CC(=O)NCc1ccc(OC)c(OC)c1)C2	.	.	.	-	.	.
Cn1c(=O)c(-c2ccccc2[N+](=O)[O-])c(Cl)c2ccccc21	-	-	-	?	-	-
COc1ccc(NC(=O)CC2C(=O)N(c3ccc(Cl)cc3)C(=S)N2CCc2ccncc2)cc1 (stereo not given)	-	?	-	-	-	13µM
CCOCN(C(=O)Cn1c(CC(C)C)nc2ccccc21)c1c(C)cccc1CC	.	.	.	-61.5	.	.
Cc1cc(C)cc(NS(=O)(=O)c2ccc(-c3cnc(C4CC4)o3)cc2)c1	-	?	-	?	-	-
CN1CCN(C(=O)c2sc(=S)n(-c3ccccc3)c2N)CC1	-	-	-	-92	-	?
O=C(OCC(=O)c1ccccc1Cl)c1cnccn1	-	-	-	-	-	-
COc1ccc(NC(=O)Cn2c(SCc3cccc(Cl)c3)nc3ccncc32)c(OC)c1OC	.	.	.	-	.	.
CCC(C)N(C)Cc1cccc(C2(O)CCN(S(=O)(=O)c3ccc(F)c(C)c3)CC2)c1 (stereo not given)	-	13.1µM	-	-	?	?
CC(C)COC(=O)n1c(=O)oc2cc(S(=O)(=O)N3CCCCC3)ccc21	-	8.3µM	-	?	-	.
CC[C@@]1(C(=O)OC)N[C@H](CN(C)C(=O)Nc2ccc(C(F)(F)F)cc2)[C@@H]2C(=O)N(C)C(=O)[C@@H]21	.	.	.	-	-	.
CC(C)(C)OC(=O)N/N=C/c1c[nH]c2ccccc12	72.9	-	55.6	-	-	-
CCOC(=O)c1c(-c2ccc(C)cc2)csc1NC(=O)c1cc(=O)c2cc(Cl)ccc2o1	.	.	.	-	.	.
COc1cc(OC)c(S(=O)(=O)NC(C)C)cc1S(=O)(=O)NC(C)C	-	-	-	-	-	-
CCn1nc(C)c2c(-c3ccccc3)cc(=O)n(C(C)C(=O)NCCc3ccccc3)c21 (stereo not given)	.	.	.	-	.	.
[O-][n+]1ccc(CC(O)(C(F)(F)F)C(F)(F)F)cc1	.	.	.	-	.	.
COC(=O)c1ccccc1NC(=O)C1CCCC1	-	-	-	-	-	-
Cc1ccc2c(=O)cc(C(=O)Nc3sc4c(c3C(=O)NCc3ccco3)CCC4)oc2c1C	.	.	.	-	.	.
NC(=O)CSC1=Nc2ccccc2C2=NC(c3ccccc3)C(=O)N12 (stereo not given)	-	-	-	-	-	?
SMILES	Shiga inhibitor	Pf growth 48h	CHX counter	HCMV antiviral	HCV inhibitor	Pf growth 96h
C[C@]12CCC(=O)C=C1CC[C@H]1[C@@H]3CC[C@](O)(C(=O)CO)[C@@]3(C)C[C@H](O)[C@@]12F	.	-	.	.	.	?
O=NN1CCN(c2ccncc2S(=O)(=O)N2CCCCC2)CC1	-	-	-	-	-	-
CCCN1CCC(NC(=O)C2CCCCC2C(=O)O)CC1 (stereo not given)	-	-	-	-	-	?
O=C(N/N=C/c1cc(Br)ccc1O)c1ccncc1	-	2.6µM	-	-	?	1.7µM
CC12C=CC(C)(C3C(=O)NC(=O)C31)C1C3C(=O)NC(=O)C3C12 (stereo not given)	.	.	.	-	.	.
Cc1cc(C)n(-c2ccc(C(=O)OCC(=O)Nc3ccc(S(=O)(=O)N4CCCCC4)cc3)cc2)n1	-	.	-	.	-	-
Clc1ccc(Cl)c2sc(N3CCOCC3)nc12	.	.	.	-	13µM	.
COC(=O)c1ccc(N2CCCCC2)c(NS(=O)(=O)c2ccc(C)cc2)c1	-	?	-	-	12.6µM	.
Cc1cc2c(cc1C)-n1nnnc1C(N1CCN(CC(=O)N3CCCC3)CC1)C(=O)N2 (stereo not given)	.	.	.	-	.	.
Cc1ccc(/C=C/C2=NN(C)C(=O)CC2)cc1	62.7	-	26.7	-	-	-
COc1ccc(OCc2nc3c4c(ncn3n2)-c2ccccc2CC42CCCC2)cc1	-	?	-	?	?	13.1µM
O=C(NCC1CC1)c1nnc2n1CCN(C(=O)c1cccc3c1OCCO3)C2	.	.	.	-	.	.
CC(C)(C)c1csc(CS(=O)(=O)c2ccccn2)n1	88	-	24	-	-	-
